# Laboratory results reported in article PMC11006913.
# Changes are numbered by the printed parent chain.
# Legend:
# Assay in all cases: PBM; 200 nM protein, PBS
# Details in all cases: dsDNA, one strand shown
# VENTX [1] = target: T1, VENTX (Homo sapiens, UniProt O95231 78-163, R121Q)
# T1 sequence: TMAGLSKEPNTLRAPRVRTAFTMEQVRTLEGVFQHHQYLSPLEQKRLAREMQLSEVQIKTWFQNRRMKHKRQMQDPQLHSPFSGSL
# VENTX [2] = target: T2, VENTX (Homo sapiens, UniProt O95231 78-163)
# T2 sequence: T1 sequence with Q44R
# VENTX [3] = target: T3, VENTX (Homo sapiens, UniProt O95231 78-163, Y115F)
# T3 sequence: T1 sequence with Y38F, Q44R
# ALX1 [4] = target: ALX1 (Homo sapiens, UniProt Q15699 118-204, L144V)
# ALX1 [5] = target: ALX1 (Homo sapiens, UniProt Q15699 118-204, L144R)
# ALX1 [6] = target: ALX1 (Homo sapiens, UniProt Q15699 118-204)
# MSX2 [7] = target: MSX2 (Homo sapiens, UniProt P35548 130-214, R199I)
# MSX2 [8] = target: MSX2 (Homo sapiens, UniProt P35548 130-214)
# MSX2 [9] = target: MSX2 (Homo sapiens, UniProt P35548 130-214, F161Y)
# ALX3 [10] = target: ALX3 (Homo sapiens, UniProt O95076 139-225, N203Q)
# ALX3 [11] = target: ALX3 (Homo sapiens, UniProt O95076 139-225)
# VAX1 [12] = target: VAX1 (Homo sapiens, UniProt Q5SQQ9 86-172)
# ALX3 [13] = target: ALX3 (Homo sapiens, UniProt O95076 139-225, L168Q)
# ALX3 [14] = target: ALX3 (Homo sapiens, UniProt O95076 139-225, L168V)
# VAX1 [15] = target: VAX1 (Homo sapiens, UniProt Q5SQQ9 86-172, T142I)
# ALX3 [16] = target: ALX3 (Homo sapiens, UniProt O95076 139-225, N203S)
# VAX1 [17] = target: VAX1 (Homo sapiens, UniProt Q5SQQ9 86-172, K157R)
# HOXA2 [18] = target: HOXA2 (Homo sapiens, UniProt O43364 129-215, R185T)
# HOXA4 = HOXA4 (Homo sapiens, UniProt Q00056 201-287, R217L)
# HOXA2 [19] = target: HOXA2 (Homo sapiens, UniProt O43364 129-215, R185K)
# HOXA2 [20] = target: HOXA2 (Homo sapiens, UniProt O43364 129-215, Y150S)
# HOXA2 [21] = target: HOXA2 (Homo sapiens, UniProt O43364 129-215)
# NKX2-6 [22] = target: T4, NKX2-6 (Homo sapiens, UniProt A6NCS4 118-204)
# T4 sequence: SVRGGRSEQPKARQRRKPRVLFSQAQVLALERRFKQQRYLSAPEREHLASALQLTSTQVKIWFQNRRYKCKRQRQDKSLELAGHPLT
# NKX2-6 [23] = target: T5, NKX2-6 (Homo sapiens, UniProt A6NCS4 118-204, F151L)
# T5 sequence: T4 sequence with F34L
# PROP1 [24] = target: PROP1 (Homo sapiens, UniProt O75360 56-141)
# PROP1 [25] = target: PROP1 (Homo sapiens, UniProt O75360 56-141, R99H)
# PROP1 [26] = target: PROP1 (Homo sapiens, UniProt O75360 56-141, F88S)
# NKX2-6 [27] = target: T6, NKX2-6 (Homo sapiens, UniProt A6NCS4 118-204, R150C)
# T6 sequence: T4 sequence with R33C
# ALX3 (Homo sapiens, UniProt O95076 139-225, L168V), sequence (O95076 139-225 L168V): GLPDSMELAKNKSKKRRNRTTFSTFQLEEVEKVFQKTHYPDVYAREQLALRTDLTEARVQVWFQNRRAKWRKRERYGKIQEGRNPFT
# ALX3 (Homo sapiens, UniProt O95076 139-225, N203Q), sequence (O95076 139-225 N203Q): as the sequence (O95076 139-225 L168V) above, with V30L, N65Q counted along it
# ALX1 (Homo sapiens, UniProt Q15699 118-204, L144V), sequence (Q15699 118-204 L144V): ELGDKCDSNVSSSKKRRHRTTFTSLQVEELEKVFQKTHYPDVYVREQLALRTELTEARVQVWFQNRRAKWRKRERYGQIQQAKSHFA
# MSX2 (Homo sapiens, UniProt P35548 130-214, R199I), sequence (P35548 130-214 R199I): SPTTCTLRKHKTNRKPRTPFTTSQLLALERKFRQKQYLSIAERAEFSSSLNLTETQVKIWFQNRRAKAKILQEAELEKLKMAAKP
# ALX1 (Homo sapiens, UniProt Q15699 118-204), sequence (Q15699 118-204): as the sequence (Q15699 118-204 L144V) above, with V27L counted along it
# MSX2 (Homo sapiens, UniProt P35548 130-214, F161Y), sequence (P35548 130-214 F161Y): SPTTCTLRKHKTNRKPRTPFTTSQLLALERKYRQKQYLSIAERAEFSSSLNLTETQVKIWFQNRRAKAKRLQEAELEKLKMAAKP
# HOXA2 (Homo sapiens, UniProt O43364 129-215, R185T), sequence (O43364 129-215 R185T): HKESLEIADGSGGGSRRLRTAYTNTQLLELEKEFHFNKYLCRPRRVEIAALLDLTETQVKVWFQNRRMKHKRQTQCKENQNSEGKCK
# ALX3 (Homo sapiens, UniProt O95076 139-225), sequence (O95076 139-225): as the sequence (O95076 139-225 L168V) above, with V30L counted along it
# HOXA2 (Homo sapiens, UniProt O43364 129-215), sequence (O43364 129-215): as the sequence (O43364 129-215 R185T) above, with T57R counted along it
# ALX3 (Homo sapiens, UniProt O95076 139-225, N203S), sequence (O95076 139-225 N203S): as the sequence (O95076 139-225 L168V) above, with V30L, N65S counted along it
# MSX2 (Homo sapiens, UniProt P35548 130-214), sequence (P35548 130-214): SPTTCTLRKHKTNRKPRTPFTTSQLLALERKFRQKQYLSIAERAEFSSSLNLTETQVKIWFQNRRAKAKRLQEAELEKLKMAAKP
# ALX1 (Homo sapiens, UniProt Q15699 118-204, L144R), sequence (Q15699 118-204 L144R): as the sequence (Q15699 118-204 L144V) above, with V27R counted along it
# HOXA2 (Homo sapiens, UniProt O43364 129-215, R185K), sequence (O43364 129-215 R185K): as the sequence (O43364 129-215 R185T) above, with T57K counted along it
# ALX3 (Homo sapiens, UniProt O95076 139-225, L168Q), sequence (O95076 139-225 L168Q): as the sequence (O95076 139-225 L168V) above, with V30Q counted along it
# HOXA2 (Homo sapiens, UniProt O43364 129-215, Y150S), sequence (O43364 129-215 Y150S): as the sequence (O43364 129-215 R185T) above, with Y22S, T57R counted along it
# VAX1 (Homo sapiens, UniProt Q5SQQ9 86-172), sequence (Q5SQQ9 86-172): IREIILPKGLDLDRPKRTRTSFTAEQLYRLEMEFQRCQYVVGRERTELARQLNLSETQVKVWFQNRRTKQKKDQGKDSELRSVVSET
# PROP1 (Homo sapiens, UniProt O75360 56-141, R99H), sequence (O75360 56-141 R99H): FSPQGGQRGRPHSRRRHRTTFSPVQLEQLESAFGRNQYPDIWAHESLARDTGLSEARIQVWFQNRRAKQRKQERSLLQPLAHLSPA
# VAX1 (Homo sapiens, UniProt Q5SQQ9 86-172, T142I), sequence (Q5SQQ9 86-172 T142I): as the sequence (Q5SQQ9 86-172) above, with T57I counted along it
# PROP1 (Homo sapiens, UniProt O75360 56-141), sequence (O75360 56-141): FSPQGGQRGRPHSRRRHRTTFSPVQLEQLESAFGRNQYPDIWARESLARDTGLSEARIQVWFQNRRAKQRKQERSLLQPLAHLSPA
# VAX1 (Homo sapiens, UniProt Q5SQQ9 86-172, K157R), sequence (Q5SQQ9 86-172 K157R): as the sequence (Q5SQQ9 86-172) above, with K72R counted along it
# PROP1 (Homo sapiens, UniProt O75360 56-141, F88S), sequence (O75360 56-141 F88S): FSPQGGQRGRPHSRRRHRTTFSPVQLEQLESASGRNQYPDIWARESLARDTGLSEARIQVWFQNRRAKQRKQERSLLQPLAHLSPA
# HOXA4, sequence (Q00056 201-287 R217L): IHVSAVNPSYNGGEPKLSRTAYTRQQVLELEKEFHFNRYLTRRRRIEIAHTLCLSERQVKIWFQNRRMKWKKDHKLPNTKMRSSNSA
sequence,measurement,setting,value
GCCCCGGC,binding signal,VENTX [1],"8.07 upbm affinity estimate (log intensity, higher = more binding, comparable within an allelic series)"
same,binding signal,VENTX [2],"7.98 upbm affinity estimate (log intensity, higher = more binding, comparable within an allelic series)"
same,binding signal,VENTX [3],"7.96 upbm affinity estimate (log intensity, higher = more binding, comparable within an allelic series)"
same,binding signal,ALX1 [4],"6.69 upbm affinity estimate (log intensity, higher = more binding, comparable within an allelic series)"
same,binding signal,ALX1 [5],"6.67 upbm affinity estimate (log intensity, higher = more binding, comparable within an allelic series)"
same,binding signal,ALX1 [6],"6.32 upbm affinity estimate (log intensity, higher = more binding, comparable within an allelic series)"
CGAGCCAC,binding signal,VENTX [1],"8.17 upbm affinity estimate (log intensity, higher = more binding, comparable within an allelic series)"
same,binding signal,VENTX [2],"8.51 upbm affinity estimate (log intensity, higher = more binding, comparable within an allelic series)"
same,binding signal,VENTX [3],"8.31 upbm affinity estimate (log intensity, higher = more binding, comparable within an allelic series)"
CCTGGCTC,binding signal,VENTX [1],"8.01 upbm affinity estimate (log intensity, higher = more binding, comparable within an allelic series)"
same,binding signal,VENTX [2],"8.1 upbm affinity estimate (log intensity, higher = more binding, comparable within an allelic series)"
same,binding signal,VENTX [3],"8.06 upbm affinity estimate (log intensity, higher = more binding, comparable within an allelic series)"
same,binding signal,MSX2 [7],"9.46 upbm affinity estimate (log intensity, higher = more binding, comparable within an allelic series)"
same,binding signal,MSX2 [8],"9.51 upbm affinity estimate (log intensity, higher = more binding, comparable within an allelic series)"
same,binding signal,MSX2 [9],"9.47 upbm affinity estimate (log intensity, higher = more binding, comparable within an allelic series)"
CGGCGTGC,binding signal,VENTX [1],"8.01 upbm affinity estimate (log intensity, higher = more binding, comparable within an allelic series)"
same,binding signal,VENTX [2],"7.84 upbm affinity estimate (log intensity, higher = more binding, comparable within an allelic series)"
same,binding signal,VENTX [3],"8.12 upbm affinity estimate (log intensity, higher = more binding, comparable within an allelic series)"
same,binding signal,ALX3 [10],"7.7 upbm affinity estimate (log intensity, higher = more binding, comparable within an allelic series)"
same,binding signal,ALX3 [11],"7.74 upbm affinity estimate (log intensity, higher = more binding, comparable within an allelic series)"
same,binding signal,VAX1 [12],"7.08 upbm affinity estimate (log intensity, higher = more binding, comparable within an allelic series)"
same,binding signal,ALX3 [13],"7.73 upbm affinity estimate (log intensity, higher = more binding, comparable within an allelic series)"
same,binding signal,ALX3 [14],"7.75 upbm affinity estimate (log intensity, higher = more binding, comparable within an allelic series)"
same,binding signal,VAX1 [15],"7.28 upbm affinity estimate (log intensity, higher = more binding, comparable within an allelic series)"
same,binding signal,ALX3 [16],"7.71 upbm affinity estimate (log intensity, higher = more binding, comparable within an allelic series)"
same,binding signal,VAX1 [17],"7.16 upbm affinity estimate (log intensity, higher = more binding, comparable within an allelic series)"
CATTAGCG,binding signal,VENTX [1],"11.8 upbm affinity estimate (log intensity, higher = more binding, comparable within an allelic series)"
same,binding signal,VENTX [2],"12.7 upbm affinity estimate (log intensity, higher = more binding, comparable within an allelic series)"
same,binding signal,VENTX [3],"11.6 upbm affinity estimate (log intensity, higher = more binding, comparable within an allelic series)"
same,binding signal,HOXA2 [18],"12.3 upbm affinity estimate (log intensity, higher = more binding, comparable within an allelic series)"
same,binding signal,HOXA4,"11.4 upbm affinity estimate (log intensity, higher = more binding, comparable within an allelic series)"
same,binding signal,HOXA2 [19],"13.1 upbm affinity estimate (log intensity, higher = more binding, comparable within an allelic series)"
same,binding signal,HOXA2 [20],"10.7 upbm affinity estimate (log intensity, higher = more binding, comparable within an allelic series)"
same,binding signal,HOXA2 [21],"12.1 upbm affinity estimate (log intensity, higher = more binding, comparable within an allelic series)"
CGAGCCGC,binding signal,VENTX [1],"8.16 upbm affinity estimate (log intensity, higher = more binding, comparable within an allelic series)"
same,binding signal,VENTX [2],"8.17 upbm affinity estimate (log intensity, higher = more binding, comparable within an allelic series)"
same,binding signal,VENTX [3],"8.15 upbm affinity estimate (log intensity, higher = more binding, comparable within an allelic series)"
same,binding signal,ALX3 [10],"7.74 upbm affinity estimate (log intensity, higher = more binding, comparable within an allelic series)"
same,binding signal,NKX2-6 [22],"9.49 upbm affinity estimate (log intensity, higher = more binding, comparable within an allelic series)"
same,binding signal,ALX3 [11],"7.82 upbm affinity estimate (log intensity, higher = more binding, comparable within an allelic series)"
same,binding signal,ALX3 [13],"7.81 upbm affinity estimate (log intensity, higher = more binding, comparable within an allelic series)"
same,binding signal,NKX2-6 [23],"9.16 upbm affinity estimate (log intensity, higher = more binding, comparable within an allelic series)"
same,binding signal,ALX3 [14],"7.75 upbm affinity estimate (log intensity, higher = more binding, comparable within an allelic series)"
same,binding signal,ALX3 [16],"7.79 upbm affinity estimate (log intensity, higher = more binding, comparable within an allelic series)"
CTGGCAGC,binding signal,VENTX [1],"8.09 upbm affinity estimate (log intensity, higher = more binding, comparable within an allelic series)"
same,binding signal,VENTX [2],"8.14 upbm affinity estimate (log intensity, higher = more binding, comparable within an allelic series)"
same,binding signal,VENTX [3],"8.07 upbm affinity estimate (log intensity, higher = more binding, comparable within an allelic series)"
GCCCCCCC,binding signal,VENTX [1],"8.24 upbm affinity estimate (log intensity, higher = more binding, comparable within an allelic series)"
same,binding signal,VENTX [2],"8.18 upbm affinity estimate (log intensity, higher = more binding, comparable within an allelic series)"
same,binding signal,VENTX [3],"8.34 upbm affinity estimate (log intensity, higher = more binding, comparable within an allelic series)"
same,binding signal,HOXA2 [18],"7.05 upbm affinity estimate (log intensity, higher = more binding, comparable within an allelic series)"
same,binding signal,HOXA2 [19],"9.94 upbm affinity estimate (log intensity, higher = more binding, comparable within an allelic series)"
same,binding signal,HOXA2 [20],"10.3 upbm affinity estimate (log intensity, higher = more binding, comparable within an allelic series)"
same,binding signal,HOXA2 [21],"7.28 upbm affinity estimate (log intensity, higher = more binding, comparable within an allelic series)"
CTCCGTCC,binding signal,VENTX [1],"8.11 upbm affinity estimate (log intensity, higher = more binding, comparable within an allelic series)"
same,binding signal,VENTX [2],"8.05 upbm affinity estimate (log intensity, higher = more binding, comparable within an allelic series)"
same,binding signal,VENTX [3],"8.03 upbm affinity estimate (log intensity, higher = more binding, comparable within an allelic series)"
same,binding signal,ALX1 [4],"6.35 upbm affinity estimate (log intensity, higher = more binding, comparable within an allelic series)"
same,binding signal,ALX1 [5],"6.21 upbm affinity estimate (log intensity, higher = more binding, comparable within an allelic series)"
same,binding signal,PROP1 [24],"6.5 upbm affinity estimate (log intensity, higher = more binding, comparable within an allelic series)"
same,binding signal,PROP1 [25],"6.55 upbm affinity estimate (log intensity, higher = more binding, comparable within an allelic series)"
same,binding signal,PROP1 [26],"6.51 upbm affinity estimate (log intensity, higher = more binding, comparable within an allelic series)"
same,binding signal,ALX1 [6],"6.3 upbm affinity estimate (log intensity, higher = more binding, comparable within an allelic series)"
ATTAGTGG,binding signal,VENTX [1],"11.7 upbm affinity estimate (log intensity, higher = more binding, comparable within an allelic series)"
same,binding signal,VENTX [2],"12.3 upbm affinity estimate (log intensity, higher = more binding, comparable within an allelic series)"
same,binding signal,VENTX [3],"11.4 upbm affinity estimate (log intensity, higher = more binding, comparable within an allelic series)"
CGGGTCGC,binding signal,VENTX [1],"8.13 upbm affinity estimate (log intensity, higher = more binding, comparable within an allelic series)"
same,binding signal,VENTX [2],"8.41 upbm affinity estimate (log intensity, higher = more binding, comparable within an allelic series)"
same,binding signal,VENTX [3],"8.28 upbm affinity estimate (log intensity, higher = more binding, comparable within an allelic series)"
same,binding signal,NKX2-6 [27],"9.33 upbm affinity estimate (log intensity, higher = more binding, comparable within an allelic series)"
same,binding signal,MSX2 [7],"9.47 upbm affinity estimate (log intensity, higher = more binding, comparable within an allelic series)"
same,binding signal,MSX2 [8],"9.59 upbm affinity estimate (log intensity, higher = more binding, comparable within an allelic series)"
same,binding signal,MSX2 [9],"9.55 upbm affinity estimate (log intensity, higher = more binding, comparable within an allelic series)"
